# Assay results published in PubChem BioAssay.
# Unmarked numbers belong to inactive results. The rule behind the calls is not given here.
# Target: Pantothenate synthetase (Mycobacterium tuberculosis (strain ATCC 25618 / H37Rv)) (UniProt P9WIL5)
# Assay: Recombinant Mtb pantothenate synthetase (PanC) inhibitors, coupled enzyme, confirmatory (AID 375);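 note: 0% = full reaction with vehicle and 100% = no enzyme background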
# Conditions: coupled enzyme assay; at 10 µM, hits give high values
# Sequence of Pantothenate synthetase (Mycobacterium tuberculosis (strain ATCC 25618 / H37Rv)) (P9WIL5 whole entry, looked up): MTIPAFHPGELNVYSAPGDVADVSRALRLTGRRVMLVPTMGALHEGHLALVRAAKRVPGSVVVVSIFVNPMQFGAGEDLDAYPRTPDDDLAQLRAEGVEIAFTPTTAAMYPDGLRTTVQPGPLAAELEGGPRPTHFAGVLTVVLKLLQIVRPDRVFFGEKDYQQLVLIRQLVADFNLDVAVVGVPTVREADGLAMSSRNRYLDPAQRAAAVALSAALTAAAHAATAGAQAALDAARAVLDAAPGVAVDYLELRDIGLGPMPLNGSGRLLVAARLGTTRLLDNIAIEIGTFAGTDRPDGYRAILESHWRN
row,SMILES,inhibition [%]
1,CCOCCCNC(=O)C1CC(=O)N(C2CCCC2)C1 (centres undefined),2
2,CSc1nc2c(ccc3ccccc32)o1,2
3,O=C(O)CC1Sc2nc3ccccc3n2C1=O (centres undefined),0
4,CCC(=O)c1ccc(OCCN2CCOCC2)cc1,4
5,COc1ccccc1C1/C(=C(/O)c2ccccc2)C(=O)C(=O)N1CC(C)C (centres undefined),0
6,CC(C)c1ccc(NC(=O)C2CC(=O)N(C(C)C)C2)cc1 (centres undefined),5
7,Cc1onc(-c2ccccc2Cl)c1C(=O)NCCn1c(C)cc2ccccc21,8
8,CCOC(=O)c1[nH]c2ccccc2c1NC(=O)c1ccco1,0
9,COC(=O)Cn1c(CN2CCN(c3ccccc3F)CC2)nc2c1c(=O)n(C)c(=O)n2C,0
10,CCC(=O)N1CCc2cc(Br)cc(S(=O)(=O)C3(C(=O)OC)CC3)c21,0
11,CCCC(=O)C1=C(N(C)c2ccccc2)CC(C)(C)C(C(=O)OC)C1=O (centres undefined),1
12,CCCN(CCC)S(=O)(=O)c1ccc(NS(C)(=O)=O)cc1,0
13,COC(=O)c1ccc(NC(=O)Cn2nnc3ccccc32)cc1,0
14,COc1ccc2nc(N3CCC(C)CC3)c(C#N)cc2c1,7
15,O=S(c1ccsc1)c1ccsc1,0
16,O=C(C1CCCCC1)N1CC(=O)N2CCc3ccccc3C2C1 (centres undefined),3
17,S=C(c1cccs1)N1CCCC1,0
18,CC1(C)Oc2ccc3ccc(=O)oc3c2C(N2CCCCC2)C1O (centres undefined),0
19,CN(CC(=O)N1CCN(c2ccccn2)CC1)S(=O)(=O)c1ccc2ccccc2c1,0
20,COc1ccc(-c2nnc(SCC#N)o2)cc1,0

row,SMILES,inhibition [%]
1,O=C(CP(=O)(c1ccccc1)c1ccccc1)N1CCCCC1,6
2,COc1ccc(C(=O)Cn2c(N3CCCCC3)nc3c2c(=O)n(C)c(=O)n3C)cc1OC,6
3,COc1ccc(OC)c(Nc2ncnc3c2cnn3-c2ccccc2)c1,0
4,Cc1ccc(NC(=O)c2ccco2)cc1NC(=O)CSc1nnc(-c2cccs2)n1C,3
5,COc1ccc(C2CC(C(F)(F)F)n3ncc(C(=O)NCc4cccnc4)c3N2)cc1OC (centres undefined),0
6,CCCCn1c(SCC(=O)c2ccc3c(c2)OCCO3)nnc1-c1ccco1,4
7,CC(C)(C)n1nnnc1C(c1cccc(C#N)c1)N1CCC(Cc2ccccc2)CC1 (centres undefined),2
8,O=C1c2cccnc2C(=O)N1c1cccc(-c2nc3ccccc3o2)c1,3
9,Cc1ccc(-n2nc(C(=O)N3CCN(C)CC3)c3c4ccccc4n(C)c3c2=O)cc1,0
10,CC1Cc2ccccc2N1C(=O)Cc1cccs1 (centres undefined),3
11,CCn1nnnc1SCC(=O)N1c2ccccc2CCc2ccccc21,1
12,COc1cc(C2C3=C(CC(C)(C)CC3=O)Nc3c2c(=O)[nH]c(=O)n3Cc2ccccc2)ccc1O (centres undefined),4
13,CCOC(=O)c1sc2nc(SCC#N)n(CCCN3CCCC3=O)c(=O)c2c1C,0
14,CCCC(OC(=O)CN1C(=O)COc2ccccc21)C(=O)NC1CCCC1 (centres undefined),0
15,Cn1c(Cc2cccs2)nnc1SCC(=O)N1CCc2ccccc21,0
16,O=C(NC1=NCCS1)c1ccc2c(c1)C(=O)N(Cc1ccco1)C2=O,0
17,Cc1nc2ccccc2c2oc(C(=O)NCCN3CCCCC3C)cc12 (centres undefined),0
18,COc1ccc(C(O)C(CN2CCOCC2)c2ccccc2)cc1F (centres undefined),2
19,C1CNCCNCCNCCN1,0
